From PubChem BioAssay (Tox21) come the findings set out here.

Several values for one entry are separate records, joined by “and”; a condition that tells them apart may be missing. Equal values may be shown once. Records with an inconclusive call do not appear. A call without a number means that no potency is given here. Activity calls are given as the source filed them. Unless noted, calls follow the shape of the dose curve; as a rule, active = well fitted cell-killing curve with a large enough effect in the repeat runs (not every such curve was filed as active); inconclusive = weak or mixed curves, or effect the other way; inactive = no such curve, though single readings can be large or run the other way.

Tested on in one assay: not listed separately
Put plainly: qHTS assay to identify small molecule antagonists of the farnesoid-X-receptor (FXR) signaling pathway - cell viability counter screen (AID 743221). Also: nearly all actives have a fitted effect of over 50% in size. Also: potency is read from the fitted curve at half-maximal effect. Particulars: FXR-bla HEK293T viability, CellTiter-Glo luminescence, 16 h; series mostly up to 62.6 µM. A digest of the protocol: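 Multiplexed counter screen: viability of FXR-bla HEK 293T cells under agonist stimulation by chenodeoxycholic acid (50 uM, final) and test compound for 16 h at 37 C, measured by CellTiter-Glo luminescence in the reporter wells.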
For `CCCCCCCCCCCCCCCCCl`, the Potency result is “inactive”.

`CC(C)(C)c1ccccc1`: the Potency result is “inactive”.

In the case of `NCCO`, the Potency entry was “inactive”.

Consider `NC(N)=NC(=O)Cc1c(Cl)cccc1Cl`, for which the Potency result was “inactive”.

On to `CC(C)CCOCc1ccccc1`, for which the Potency entry was “inactive”.

As to `O=C(O)Cn1cnnn1`, the Potency result is “inactive”.

`CCC(CO)(CO)COCC(CC)(CO)CO`: the Potency result is “inactive”.

As for `CCCN[C@H]1CCc2nc(N)sc2C1`, the Potency result is “inactive”.

On to `O=C(Nc1ccccc1SSc1ccccc1NC(=O)c1ccccc1)c1ccccc1`, for which the Potency result was “inactive”.

For `O=C1OC2(c3ccc(O)cc3Oc3cc(O)ccc32)c2ccccc21`, the Potency result is “inactive”.

As for `Oc1c(Cl)cc(Cl)cc1Sc1cc(Cl)cc(Cl)c1O`, the Potency is 27.6 µM (active).

Consider `COc1ccc(CCN(C)CCCC(C#N)(c2ccc(OC)c(OC)c2)C(C)C)cc1OC` (stereo not given), for which the Potency entry was “inactive”.

For `CCCCC/C=C/CC1CC(=O)OC1=O` (stereo not given), the Potency entry was “inactive”.

In the case of `CNCCC(Oc1ccc(C(F)(F)F)cc1)c1ccccc1` (stereo not given), the Potency was 48.4 µM (active).

Take `c1cc(C(c2ccc(OCC3CO3)cc2)C(c2ccc(OCC3CO3)cc2)c2ccc(OCC3CO3)cc2)ccc1OCC1CO1` (stereo not given): the Potency entry was “inactive”.

Regarding `CC(N)=O`, the Potency entry was “inactive”.

As for `COc1ccc(CCN2CCC(Nc3nc4ccccc4n3Cc3ccc(F)cc3)CC2)cc1`, the Potency is 7.07 µM (active) and 29.8 µM (active).

`Nc1nc(=S)c2[nH]cnc2[nH]1`: the Potency result was “inactive”.

The target of another assay is Vitamin D3 receptor (Homo sapiens) (UniProt P11473). Description: qHTS assay to identify small molecule agonists of the vitamin D receptor (VDR) signaling pathway (AID 743222; calls by dose curve). The following applies: HEK293T VDR-UAS-bla, beta-lactamase FRET ratio, 16 h; series mostly up to 63.5 µM. The method in brief: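 Following 4 h attachment at 37C, VDR-bla cells (2,000 per well) received DMSO-dissolved compounds or controls. After 16 h incubation, LiveBLAzer B/G FRET substrate was added and fluorescence read 2 h later at room temperature.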
Vitamin D3 receptor (Homo sapiens), sequence (P11473 whole entry, looked up): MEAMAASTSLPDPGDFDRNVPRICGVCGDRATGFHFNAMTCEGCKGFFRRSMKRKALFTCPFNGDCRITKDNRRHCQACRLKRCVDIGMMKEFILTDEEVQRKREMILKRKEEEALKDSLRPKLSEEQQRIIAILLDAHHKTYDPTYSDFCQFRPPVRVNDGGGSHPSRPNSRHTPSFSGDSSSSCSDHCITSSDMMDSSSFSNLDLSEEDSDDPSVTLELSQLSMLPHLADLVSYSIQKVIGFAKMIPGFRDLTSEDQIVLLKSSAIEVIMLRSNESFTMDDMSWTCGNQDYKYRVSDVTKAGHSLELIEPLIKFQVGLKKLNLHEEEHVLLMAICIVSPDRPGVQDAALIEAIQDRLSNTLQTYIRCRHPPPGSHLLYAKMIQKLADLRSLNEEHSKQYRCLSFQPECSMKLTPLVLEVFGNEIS
With `O=C(O[C@@H]1Cc2c(O)cc(O)cc2O[C@@H]1c1cc(O)c(O)c(O)c1)c1cc(O)c(O)c(O)c1`, the Potency entry was “inactive”.

As to `N[C@@H]1CONC1=O`, the Potency result is “inactive”.

Take `CC(C)(C)NC(=O)[C@@H]1CN(Cc2cccnc2)CCN1C[C@@H](O)C[C@@H](Cc1ccccc1)C(=O)N[C@H]1c2ccccc2C[C@H]1O`: the Potency entry was “inactive”.

Regarding `CC(C)(C)c1ccc(O)c(C(C)(C)C)c1`, the Potency result is “inactive”.

Regarding `CCC(C)(C)C(=O)O[C@H]1C[C@@H](C)C=C2C=C[C@H](C)[C@H](CC[C@@H]3C[C@@H](O)CC(=O)O3)[C@H]21`, the Potency result was “inactive”.

Consider `CCCCCCCCCCCCCCCCCl`, for which the Potency result is “inactive”.

As for `CC(C)(C)c1ccccc1`, the Potency entry is “inactive”.

`NC(N)=NC(=O)Cc1c(Cl)cccc1Cl`: the Potency result is “inactive”.

For the molecule `CC(C)CCOCc1ccccc1`, the Potency result was “inactive”.

In the case of `O=C(O)Cn1cnnn1`, the Potency entry is “inactive”.

As to `CCC(CO)(CO)COCC(CC)(CO)CO`, the Potency result was “inactive”.

As for `CCCN[C@H]1CCc2nc(N)sc2C1`, the Potency entry was “inactive”.

Consider `Oc1c(Cl)cc(Cl)cc1Sc1cc(Cl)cc(Cl)c1O`, for which the Potency result is “inactive”.

Take `CCCCC/C=C/CC1CC(=O)OC1=O` (stereo not given): the Potency result was “inactive”.

In the case of `CNCCC(Oc1ccc(C(F)(F)F)cc1)c1ccccc1` (stereo not given), the Potency result is “inactive”.

Another assay has the same target. Put plainly: qHTS assay to identify small molecule antagonists of the vitamin D receptor (VDR) signaling pathway (AID 743223; active = well fitted inhibition curve with a large enough effect in the signal ratio in the repeat runs, not every such curve was filed as active; the % refers to the signal ratio; also: potency is read from the fitted curve at half-maximal effect). The following applies: VDR-UAS-bla HEK293T, beta-lactamase FRET ratio, 16 h; series mostly up to 61 µM. The method in brief: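 Cells carrying a VDR-driven beta-lactamase reporter (VDR-bla) were co-treated with compound and 3 nM final 1alpha,25-dihydroxyvitamin D3 for 16 h at 37C; reporter activity was measured as FRET substrate fluorescence after 2 h at room temperature.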
On to `O=C(O[C@@H]1Cc2c(O)cc(O)cc2O[C@@H]1c1cc(O)c(O)c(O)c1)c1cc(O)c(O)c(O)c1`, for which the Potency result is “inactive”.

Take `CCCCCCCCCCCCCC[P+](CCCC)(CCCC)CCCC`: the Potency was 19.4 µM (active) and 24.5 µM (active).

In the case of `N[C@@H]1CONC1=O`, the Potency result is “inactive”.

For `Nc1ccc(O)cc1`, the Potency entry was “inactive”.

Consider `CC(C)(C)NC(=O)[C@@H]1CN(Cc2cccnc2)CCN1C[C@@H](O)C[C@@H](Cc1ccccc1)C(=O)N[C@H]1c2ccccc2C[C@H]1O`, for which the Potency result was “inactive”.

For `CCCCCCCCCCCCCCCCCl`, the Potency entry was “inactive”.

`NC(N)=NC(=O)Cc1c(Cl)cccc1Cl`: the Potency result was “inactive”.

Turning to `CC(C)CCOCc1ccccc1`, the Potency entry was “inactive”.

Take `O=C(O)Cn1cnnn1`: the Potency result was “inactive”.

`CCC(CO)(CO)COCC(CC)(CO)CO`: the Potency entry is “inactive”.

Consider `CCCN[C@H]1CCc2nc(N)sc2C1`, for which the Potency result was “inactive”.

Regarding `CCCCC/C=C/CC1CC(=O)OC1=O` (stereo not given), the Potency result is “inactive”.
